In ChEMBL document CHEMBL1157539, “Thousands of chemical starting points for antimalarial lead identification” (Nature, 2010):

system: HepG2; experiment: GSK_TCMDC: Percent inhibition of human HepG2 cell line. Test compounds present at 10uM.; format: functional

| SMILES | Inhibition [%] |
| --- | --- |
| CS(=O)(=O)Cc1ccc(Nc2nccc(-c3c(-c4cccc(NC(=O)C5CCCCC5)c4)nn4ncccc34)n2)cc1 | 31 |
| Cc1ccc(C(=O)Nc2cccc(-c3ccc(N4CCN(C)CC4)nn3)c2)cc1[N+](=O)[O-] | 32 |
| CC(C)c1ccc2oc(-c3ccc(NC(=O)c4ccc([N+](=O)[O-])o4)cc3)nc2c1 | 99 |
| CC(C)N1CCN(c2ccc(OCCCCN3CCN(c4cccc(Cl)c4Cl)CC3)cc2Cl)CC1.Cl | 63 |
| CC(C)(C)c1ccc(NC(=O)c2cccc(CN3CCCN(Cc4cccc(Cl)c4)CC3)c2)cc1.O=C(O)C(F)(F)F | 61 |
| O=C1SC(=Cc2ccc(O)c(O)c2)C(=O)N1c1ccccc1 | 12 |
| FC(F)(F)c1ccc(NC(=S)N2CCC(CCN3CCC(c4c[nH]c5ccccc45)CC3)CC2)cc1 | 44 |
| O=C(Cc1c[nH]cn1)Nc1cccc(-c2ccc(-c3nc4cc(C(F)(F)F)ccc4[nH]3)cc2)c1 | 10 |
| COc1cc(Nc2ccnc3ccc(C(F)(F)F)cc23)ccc1OCCCc1ccccc1 | 11 |
| COc1ccccc1N1CCN(C(C(=O)NCc2ccc(C)cc2)c2ccc(C)cc2)CC1 (stereo not given) | 12 |
| COc1ccc(C(=O)CCC(=O)N(CCSC(C)(C)C)Cc2ccc(-c3ccc(CNCCc4ccc(S(C)(=O)=O)cc4)cn3)cc2)cc1F.O=C(O)C(F)(F)F | 9 |
| C[C@H](Cc1ccc(OCCCCCCOc2ccc(C[C@@H](C)NC[C@H](O)c3cccc(Cl)c3)cc2)cc1)NC[C@H](O)c1cccc(Cl)c1.Cl | 99 |
| CC1(C)N=C(N)N=C(N)N1O.Cl | 7 |
| O=C(N[C@@H](Cc1ccccc1)CN1CCC(Oc2ccc(F)cc2)CC1)c1ccc(OCCCN2CCCCC2)cc1.O=C(O)C(F)(F)F | 38 |
| Cc1cccc2nc(-c3ccc(-c4cccc(CN5CCN(CCN6CCOCC6)CC5)c4)s3)[nH]c12.O=C(O)C(F)(F)F | 33 |
| Cl.Cn1c(=N)n(CC(=O)N2CCc3ccc(Cl)cc3C2Cc2ccc(Cl)c(Cl)c2)c2ccccc21 (stereo not given) | 99 |
| O=C(NCCN1CCCCC1)c1ccc(CNC(=O)c2ccc(O)c(-c3ccc(Cl)c(Cl)c3)c2)cc1 | 3 |
| CCCCCCCCCCNCC(O)c1ccc(O)c(C(=O)OC)c1 (stereo not given) | 3 |
| CN(C)CC(=O)N(Cc1ccc(Cl)c(Cl)c1)Cc1csc(-c2ccc(CNCc3ccccc3)cc2)n1.O=C(O)C(F)(F)F | 30 |
| COc1ccc(Cc2nc3c(n2C(C)=O)SC(c2ccc(Cl)c(Cl)c2)=NN3C(C)=O)cc1 | 0 |

| SMILES | Inhibition [%] |
| --- | --- |
| Nc1ncc(-c2cccc(F)c2)cc1-c1nc2cc(F)ccc2[nH]1.O=C(O)C(F)(F)F | 54 |
| O=C([C@H]1CCCCN1c1ccc([N+](=O)[O-])c2ccccc12)N1CCN(c2ncccn2)CC1 | 50 |
| COc1ccc2nc3cc(Cl)ccc3c(NCc3ccccc3)c2c1.Cl | 8 |
| COc1ccc(Cn2c(=O)[nH]c3cc(C(=O)NC4CCN(Cc5ccccc5)CC4)ccc3c2=O)cc1 | 10 |
| Nc1nccc2ccc(-c3ccncc3)cc12 | 19 |
| O=C(Nc1ccc(Cl)cc1)Nc1cccc(-c2ccc(-c3nc4cc(F)ccc4[nH]3)cc2)c1 | 73 |
| COc1ccc(NC(=O)[C@H](Cc2ccccc2)Nc2cc(C)nc(NCCc3cccnc3)n2)cc1.O=C(O)C(F)(F)F | 11 |
| CN(C)CCCNc1ncnc2c1[nH]c1ccc(Cl)cc12 | 2 |
| CC(C)Nc1cc(C(=O)N[C@@H](Cc2ccccc2)[C@H](O)CNCc2cccc(C(F)(F)F)c2)c(F)c(N2CCCCS2(=O)=O)c1.O=CO | 0 |
| CCc1cccc2c(C#N)cn(CC(=O)Nc3ccc(OC)cc3)c12 | 0 |
| CCCC(N)C(=O)NC1CCN(c2c(F)c(N)c3c(=O)c(C(=O)O)cn4c3c2Oc2ccccc2-4)C1.Cl (stereo not given) | 66 |
| CCCCCCNC(=N)c1ccc(OCCCCCOc2ccc(C(=N)NCCCCCC)cc2)cc1.Cl | 55 |
| CN1CCN(CC(=O)Nc2ccc(-c3csc(-c4nc5ccccc5[nH]4)c3)cc2)CC1 | 6 |
| O=C(O)C1CC(=O)N(c2ccc(Cl)cc2)C1 (stereo not given) | 51 |
| Oc1ccc(CN2CCC(N3CCN(CCc4ccccc4)CC3)C(O)C2)cc1Cl (stereo not given) | 0 |
| Cc1ccc(-c2nnc(Nc3ccc(CC(N)=O)cc3)c3ccccc23)cc1S(=O)(=O)NCC1CCCO1 (stereo not given) | 0 |
| Cl.N#Cc1ccc2c(c1)CCN(CCC1CCC(NC(=O)c3cc4cccc([N+](=O)[O-])c4[nH]3)CC1)C2 (stereo not given) | 0 |
| O=[N+]([O-])c1cccc(/C=N/Nc2ccnc3ccc(C(F)(F)F)cc23)c1 | 0 |
| NCCCNc1ccc(-c2ccc(NC(=O)Nc3cc(C(F)(F)F)ccc3F)cc2)cn1.O=C(O)C(F)(F)F | 0 |
| CC(C)NCc1ccc(-c2ccc(CN3CCCC(c4ccccc4)C3)cc2)c(C(=O)NC2Cc3ccccc3C2)c1.O=C(O)C(F)(F)F (stereo not given) | 41 |
